Values without a mark were called inactive.
How the values were obtained:
Details in all cases: 60 µM; 5 days; temperature: 20 °C
[1] = system: Meloidogyne hapla J2; assay: proportion of mobile M. hapla J2 relative to DMSO control (fraction of DMSO control); higher = more viable, less nematicidal, active = 0.7 or less
How it was run: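 Two biological replicates were run and averaged, each on 96-well plates in which about 25 M. hapla J2 sat in distilled water per well. Compound was pinned in to give 60 µM final and 0.6% v/v DMSO, and the sealed plates were shaken at 200 rpm and 20 °C for 5 days before 2 µL 1 M NaOH was added. Mobility was scored microscopically and divided by the mean from the plate's DMSO-only wells, of which there were eight.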

[2] = system: Caenorhabditis elegans dauer (daf-2(e1370)); assay: proportion of mobile C. elegans dauer larvae relative to DMSO control (fraction of DMSO control); higher = more viable, less nematicidal, active = 0.63 or less; extreme values may be limits of the assay
How it was run: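 Synchronized C. elegans larvae were kept for 48 h at 25 °C on MYOB plates seeded with E. coli OP50 to induce dauer formation, and roughly 20 dauers were transferred into each well of a 96-well plate containing liquid NGM. Compound was pinned in to a final concentration of 60 µM with 0.6% v/v DMSO, and the sealed plates were shaken at 200 rpm for 5 days at 20 °C. The fraction of mobile worms was scored under a dissection microscope against DMSO-only wells and averaged across two biological replicates.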

[3] = system: Ditylenchus dipsaci; assay: proportion of mobile D. dipsaci (mixed stage) relative to DMSO control (fraction of DMSO control); higher = more viable, less nematicidal, active = 0.86 or less; extreme values may be limits of the assay
How it was run: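 The worms, D. dipsaci raised on pea plants in Gamborg B-5 agar, were recovered through a filter funnel into water. Each well of a 96-well plate then held about 20 of them in distilled water plus pinned compound at 60 µM final (0.6% v/v DMSO), and the sealed plates were shaken at 200 rpm at 20 °C for 5 days. Following addition of 2 µL 1 M NaOH, mobile worms were counted by microscopy, and mobility was expressed against DMSO controls as the average of two biological replicates.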

SMILES | proportion of mobile M. hapla J2 [1] | proportion of mobile C. elegans dauer larvae [2] | proportion of mobile D. dipsaci [3]
Clc1ccc(CSc2nnc(-c3ccccc3)o2)cc1Cl | 1.01 | 1 | 1
Brc1ccc(-c2noc(COc3ccccc3)n2)cc1 | 0.602 (active) | 1 | 1
COc1cccc(-c2noc(COc3ccccc3C)n2)c1 | 0.861 | 1 | 1
COc1cccc(-c2noc(-c3ccc(C)cc3)n2)c1 | 0.948 | 0 (active) | 1
Cc1cccc(OCc2nc(-c3ccc(-n4cccc4)cc3)no2)c1 | 1.01 | 1 | 1
Cc1cccc(-c2noc(-c3ccccc3F)n2)c1 | 0.874 | 1 | 1
Cc1ccc(-c2noc(-c3ccc(-n4nncc4C)cc3)n2)cc1 | 0.978 | 1 | 1
FC(F)(F)c1cccc(-c2noc(-c3ccccc3Cl)n2)c1 | 1.04 | 1 | 1
COc1ccc(Cl)cc1NC(=O)CSc1nnc(-c2ccncc2)o1 | 0.98 | 1 | 1
COc1cccc(OCc2nc(-c3cccc(Br)c3)no2)c1 | 0.999 | 1 | 1
Cc1ccccc1CSc1nnc(-c2ccccc2Cl)o1 | 0.888 | 1 | 1
Ic1ccc(CSc2nnc(-c3ccco3)o2)cc1 | 0.872 | 1 | 1
Brc1ccc(-c2noc(-c3ccc(Br)o3)n2)o1 | 0.949 | 1 | 1
Clc1ccc(OCc2nc(-c3ccccc3)no2)c(Cl)c1 | 0.796 | 1 | 1
Cc1cccc(-c2noc(-c3ccc(C)c(Cl)c3)n2)c1 | 1.01 | 1 | 1
CC(=O)c1cccc(NC(=O)CSc2nnc(-c3ccccc3)o2)c1 | 0.937 | 1 | 1
COc1nc(C)ccc1-c1noc(-c2ccccc2Cl)n1 | 1.02 | 1 | 1
COc1ccc(-c2noc(COc3ccccc3Cl)n2)cc1 | 1.04 | 1 | 1
COc1ccccc1-c1nc(-c2ccc(C)cc2)no1 | 1.01 | 1 | 1
c1ccc(-c2noc(C3COc4ccccc4O3)n2)cc1 (configuration not stated) | 0.953 | 0.539 (active) | 1
CC(C)(C)NC(=O)CSc1nnc(-c2ccc(C(C)(C)C)cc2)o1 | 1.02 | 1 | 1
CCSc1nnc(-c2ccc(Cl)cc2)o1 | 0 (active) | 0 (active) | 0 (active)
Cc1cccc(NC(=O)CSc2nnc(-c3ccncc3)o2)c1C | 1.02 | 1 | 1
COc1ccc(-c2nnc(SCC(=O)c3ccc(C)o3)o2)cc1 | 1 | 1 | 1
O=C(CSc1nnc(-c2ccccc2)o1)Nc1cccc(C(F)(F)F)c1 | 1 | 1 | 1

SMILES | proportion of mobile M. hapla J2 [1] | proportion of mobile C. elegans dauer larvae [2] | proportion of mobile D. dipsaci [3]
Brc1ccc(OCc2nc(-c3cccnc3)no2)cc1 | 0.955 | 1 | 1
CCOc1ccc(-c2noc(-c3ccncc3)n2)cc1OC | 1 | 1 | 1
Clc1ccccc1OCc1nc(-c2ccccn2)no1 | 1 | 1 | 1
CCOc1ccc(-c2nc(-c3cccnc3)no2)cc1OCC | 0.906 | 1 | 1
Clc1ccc(-c2nc(-c3ccncc3)no2)cc1 | 1.03 | 1 | 1
Cc1ccccc1-c1nc(-c2ccc3c(c2)OCO3)no1 | 0.848 | 1 | 0.933
Cc1ccc(-c2noc(COc3ccccc3Cl)n2)cc1 | 0.96 | 1 | 1
CCCCC(=O)Nc1ccccc1-c1nc(-c2cccnc2)no1 | 1.01 | 1 | 1
O=C(CSc1nnc(-c2ccccc2)o1)Nc1ccccc1C(F)(F)F | 0.918 | 1 | 1
COc1ccc(-c2nc(-c3ccc(C(F)(F)F)cc3)no2)cc1 | 0.966 | 1 | 1
CC(C)c1ccc(OCc2nc(-c3ccncc3)no2)c(Br)c1 | 0.82 | 1 | 1
c1ccc(COc2cccc(-c3nc(-c4ccccn4)no3)c2)cc1 | 1.03 | 1 | 1
Cc1ccc(-c2nnc(SCC(=O)NCc3ccccc3)o2)cc1 | 1.04 | 1 | 1
O=C(NCc1cccnc1)c1ccccc1-c1nc(-c2ccccc2Cl)no1 | 0.771 | 1 | 1
CCCSc1nnc(-c2ccc(Cl)cc2Cl)o1 | 0.991 | 0.143 (active) | 1
FC(F)(F)c1cccc(-c2noc(-c3cccnc3)n2)c1 | 0.813 | 1 | 0.914
COc1ccc(-c2noc(-c3ccc(Cl)cc3)n2)cc1 | 0.983 | 0.778 | 1
Cc1ccc(-c2nnc(SCC(=O)Nc3ccccc3)o2)cc1 | 0.996 | 1 | 1
Cc1cccc(-c2nnc(SCC(=O)NCCc3ccccc3)o2)c1 | 0.872 | 1 | 1
Cc1cc(OCc2nc(-c3ccncc3)no2)ccc1Cl | 0.921 | 1 | 1
Cc1ccc(-c2noc(-c3ccco3)n2)s1 | 1.11 | 0.812 | 1
Cc1ccc(Cl)cc1NC(=O)CSc1nnc(-c2ccncc2)o1 | 0.913 | 1 | 1
COc1ccc(-c2noc(-c3ccccc3C(=O)Nc3ccc(NC(C)=O)cc3)n2)cc1 | 0.923 | 1 | 1
CC(C)(C)c1ccc(-c2nnc(SCc3cccc(C#N)c3)o2)cc1 | 1.05 | 1 | 1
Cc1cc(NC(=O)CSc2nnc(-c3ccccc3Cl)o2)no1 | 0.915 | 1 | 1

SMILES | proportion of mobile M. hapla J2 [1] | proportion of mobile C. elegans dauer larvae [2] | proportion of mobile D. dipsaci [3]
CCC(=O)Nc1ccccc1-c1nc(-c2cccnc2)no1 | 1.02 | 1 | 1
Brc1ccc(OCc2nc(-c3ccncc3)no2)cc1 | 0.995 | 1 | 1
COc1ccc(-c2noc(COc3ccc(C)cc3C)n2)cc1 | 0.93 | 1 | 1
Cc1ccc(NC(=O)CSc2nnc(-c3ccccc3)o2)c(C)c1 | 0.951 | 1 | 1
COc1cccc(NC(=O)CSc2nnc(-c3ccc(Br)cc3)o2)c1 | 0.966 | 1 | 1
Cc1c(C)n(C(=O)CSc2nnc(-c3ccccc3)o2)c2ccccc12 | 0.982 | 1 | 1
CC(C)(C)NC(=O)c1ccccc1-c1nc(-c2ccccc2)no1 | 0.886 | 1 | 1
CCOc1ccccc1NC(=O)CSc1nnc(-c2ccco2)o1 | 1.01 | 1 | 1
Cc1cccc(-c2nnc(SCC(=O)Nc3ccc(Br)c(C)c3C)o2)c1 | 1 | 1 | 1
CCOc1nc(-c2ccc(C)cc2)ccc1-c1noc(-c2ccco2)n1 | 0.944 | 1 | 1
CCOc1ccc(-c2nc(-c3ccccc3)no2)cc1 | 0.922 | 1 | 1
Ic1ccc(CSc2nnc(-c3ccccc3)o2)cc1 | 0.991 | 1 | 1
O=C(Nc1ccccc1-c1nc(-c2cccnc2)no1)c1ccccc1Cl | 0.983 | 1 | 1
CCOc1cc(-c2nc(-c3cc4ccccc4nc3OC)no2)cc(OCC)c1OCC | 1.04 | 1 | 1
Cc1cccc(-c2noc(C3CCCCC3)n2)c1 | 1.01 | 1 | 1
Cc1cccc(-c2nc(-c3ccc4c(c3)OCO4)no2)c1 | 1.01 | 1 | 1
Cc1ccc(OCc2nc(-c3ccccc3Cl)no2)cc1C | 1.04 | 1 | 1
COc1cccc(-c2noc(COc3ccc(C(C)C)cc3)n2)c1 | 0.968 | 1 | 1
Brc1cccc(-c2nnc(SCc3ccccc3)o2)c1 | 0.968 | 1 | 1
Cn1c(SCc2nc(-c3ccccc3)no2)nnc1-c1ccco1 | 0.98 | 1 | 1
Cc1ccccc1-c1noc(-c2ccccc2C(=O)NCc2ccccc2)n1 | 0.874 | 1 | 1
COc1cccc(-c2noc(COc3ccc(Br)cc3)n2)c1 | 0.942 | 1 | 1
O=C(c1ccccc1-c1nc(-c2ccccc2Cl)no1)N1CCCC1 | 0.947 | 1 | 1
COc1cccc(NC(=O)c2ccccc2-c2nc(-c3ccccc3Cl)no2)c1 | 0.918 | 1 | 1

— the supplement of paper PMC11219838
